MARV entry inh – qHTS for inhibitors of binding or entry into cells for Marburg Virus | AID 540276, 2011 | Potency, µM (titrated, usually from 37.8 µM), inactives show at the highest dose activity change, negative = inhibition, usual class: inhibitors | hit rate 1.8% among 300,000 | Marburg virus pseudotyped entry inhibition, cell reporter; calls by dose curve; tested in HEK293 cells; also: potency is read from the fitted curve at half-maximal effect; % is scaled to controls: 0 for no effect and ±100 for the full control effect
VACV mCherry inh – qHTS for Stage-Specific Inhibitors of Vaccinia Orthopoxvirus: mCherry Reporter Primary qHTS; Vaccinia virus mCherry reporter infection, fluorescence; hit rate 0.63% among 310,000; Potency, µM (titrated, usually from 36.5 µM), for inactives: at the top dose activity change, negative = inhibition, hits mostly inhibitors; calls by dose curve; tested in A549 cells; also: potency is read from the fitted curve at half-maximal effect; % is scaled to controls: 0 for no effect and ±100 for the full control effect; nearly all actives have a fitted effect of over 35% in size
Shiga toxin inh – A qHTS for Small Molecule Inhibitors of Shiga Toxin; Vero cells, Shiga toxin protein synthesis inhibition reporter; inhibition, % at 38.7 µM; hit rate 9.2% among 290,000; AID 2315, 2010; in the data active = inhibition mostly above about 28%, no sharp cut-off; inactive = mostly below about 43%; also: 0% is about no effect
VACV Venus inh – qHTS for Stage-Specific Inhibitors of Vaccinia Orthopoxvirus: Venus Reporter Primary qHTS; Vaccinia virus Venus reporter expression, fluorescence; Potency, µM (series often up to 36.5 µM), without a hit: top-dose activity change, negative = inhibition, actives largely listed as inhibitors; hit rate 0.46% among 330,000; AID 720580, 2013; calls by dose curve; tested in A549 cells; also: potency is read from the fitted curve at half-maximal effect; % is scaled to controls: 0 for no effect and ±100 for the full control effect; nearly all actives have a fitted effect of over 30% in size
Lassa entry inh – qHTS for Inhibitors of binding or entry into cells for Lassa Virus; Lassa virus pseudotype entry inhibition, cell reporter; Potency, µM (titrated, usually from 37.9 µM), for the others: at the top dose activity change, negative = inhibition, hits mostly inhibitors; hit rate 1.2% among 300,000; AID 540256, 2011; calls by dose curve; tested in HEK293 cells; also: potency is read from the fitted curve at half-maximal effect; % is scaled to controls: 0 for no effect and ±100 for the full control effect; nearly all actives have a fitted effect of over 50% in size
CHX counter – Cycloheximide Counterscreen for Small Molecule Inhibitors of Shiga Toxin | AID 2314, 2010 | cell reporter, cycloheximide protein synthesis inhibition counterscreen | hit rate 12% among 300,000 | max response, %; in the data active = max response mostly above about 13%, no sharp cut-off; inactive = mostly below about 14%; also: read at 38.3 µM for the half of the compounds with a filed dose; 0% is about no effect
Starred values were filed as active, the others as inactive; i = inactive; ? = inconclusive; . = no result shown; ! = not active in a repeat; [ ] = another dose, or the depositor's remark. This is one part of a sample in which hits are shown more often than they occur.

SMILES	MARV entry inh	VACV mCherry inh	Shiga toxin inh	VACV Venus inh	Lassa entry inh	CHX counter
Cc1ccc(NC(=O)CNCc2cccs2)c(Br)c1	.	.	67*	.	.	35*
O=C(C1CCN(C2CCN(Cc3ccc4c(c3)CCO4)CC2)CC1)N1CCCC1	4.5µM*	-12%	-16	-16%	-5%[46.1 µM]	-3
COc1cc(C2C(C(=O)Nc3ccccc3C)=C(C)Nc3nc(SCc4cc(C)ccc4C)nn32)ccc1O (stereo not drawn)	.	?	-8	?	-5%[46.1 µM]	-7
Cc1cc2ccccc2n1CCNC(=O)c1ccc(Br)o1	.	2%	28*	41%	.	19*
Cc1cnc(C(=O)Nc2nnc(C3CC3)s2)cn1	-7%	.	23	.	0%	32*
CCOC(=O)c1ccc(-n2ncc(C(=O)OCC)c2N)cc1	?	.	34	-23%	-7%	21*
Cc1ccsc1/C=C(\C#N)C(=O)NCc1cccnc1	?	-15%	-11	-3%	4%	-1
Cn1c(SCc2cccc(Br)c2)nnc1-c1ccccn1	18%[46.1 µM]	i[7.34 µM]	50*	-7%[7.34 µM]	11%	22*
O=C(O)CC(NC(=O)Cc1ccc(Cl)cc1)c1ccco1 (stereo not drawn)	11%[46.1 µM]	-3%	26	-18%	-6%[46.1 µM]	6
CC1=Nc2ccccc2N=C(NC(=O)/C=C/C(=O)O)C1c1ccccc1 (stereo not drawn)	?	-1%	77*	-17%	?	40*
CC(C)c1ccc(CNNC(=O)c2ccccc2)cc1	.	.	75*	.	.	52*
CN(Cc1cnc2nc(N)nc(N)c2n1)c1ccc(C(=O)N[C@@H](CCC(=O)O)C(=O)O)cc1	0.04µM*!	1µM*!	.	3.2µM*	?	.
Cc1[nH]nc(Nc2ccc(C(C)C)cc2)c1[N+](=O)[O-]	?	-2%	55*	-15%	?	57*
Cc1cccc(NC(=O)Nc2ccc3c(c2)CCC3)c1	.	.	97*	.	.	56*
CO[C@H]1C=CO[C@@]2(C)Oc3c(C)c(O)c4c(O)c(c5c(nc6cc(C)ccn65)c4c3C2=O)NC(=O)/C(C)=C\C=C[C@H](C)[C@H](O)[C@@H](C)[C@@H](O)[C@@H](C)[C@H](OC(C)=O)[C@@H]1C	.	-5%	.	-27%	.	.
COc1ccccc1C(=O)NCC(C)(C)CN=C1NS(=O)(=O)c2ccccc21	1%[46.1 µM]	5%	2	-2%	-23%	-4
Cn1ncc2c(NCc3ccc(Cl)cc3)ncnc21	.	?	.	-13%	13%[46.1 µM]	.
CCn1c(=O)cc(SCC(=O)Nc2cccc(C)n2)c2ccccc21	.	.	-9	.	.	6
OC[C@@H]1CCC[C@@H](n2cnc3c(=S)nc[nH]c32)O1	.	-16%	.	-20%	.	.
c1ccc2c(c1)NC(c1ccncc1)n1c-2nc2ccccc21 (stereo not drawn)	?	?	35	?	-18%	1
CCCCCCC/C=C/C1=CC2(C)CC1(C)C(CCCCCCC)CC2=O (stereo not drawn)	17%[14.2 µM]	.	.	.	.	.
COC(=O)C1CCN(C(=O)c2ccc3nc(-c4cccc(OC)c4)oc3c2)CC1	.	.	95*	.	.	76*
O=C(c1nc2ccccc2[nH]1)c1ccccc1[N+](=O)[O-]	?	-3%	73*	17%	24%[46.1 µM]	32*
CCOc1ccc(-c2nnc(SCC(=O)NCc3ccc(C)cc3)nc2-c2ccc(OCC)cc2)cc1	.	0%	.	-10%	?	.
Cc1ccc(NC(=S)NC(=O)c2sc3ccccc3c2Cl)c(C(=O)O)c1	.	.	33	.	.	10
SMILES	MARV entry inh	VACV mCherry inh	Shiga toxin inh	VACV Venus inh	Lassa entry inh	CHX counter
COc1cccc(NC(=O)Nc2cc(C(=O)O)ccc2C)c1	0%[46.1 µM]	i	-4	3%	27%[46.1 µM]	-3
CC(C)Oc1cccc(OCCN2C(=O)c3ccccc3C2=O)c1	?	-12%	36*	-7%	-18%	27*
O=C(O)CCC(=O)Nc1ccccc1C(=O)NCCc1ccccc1	?	-16%	73*	-14%	18%	45*
CCN(c1ccc(C)cc1C)S(=O)(=O)c1nnc(NC(=O)CC(C)C)s1	.	-17%	.	-17%	14%[46.1 µM]	.
CC(C)c1ccc(CNc2ncccn2)cc1	0%	i	42*	-5%	19%	39*
CCCN(Cc1nnc(-c2ccccc2Cl)o1)C(=O)c1cc(S(=O)(=O)N2CCOCC2)ccc1F	-17%	-5%	.	-19%	-12%	.
O=C(Nc1ccc2nc3n(c(=O)c2c1)CCCCC3)c1cccc(C(F)(F)F)c1	20%[46.1 µM]	?	.	?	?	.
Cn1c2ccccc2c(=O)c2ccc(C#CC3(N)CCCCC3)cc21	.	-25%	85*	?	.	45*
CCCNC(=O)c1oc2ccc3c(c2c1C)C(=O)CC(C)(C)O3	?	.	50*	.	-20%	44*
Cc1nnc(SCC(=O)Nc2ccc3c(c2)OCCO3)n1CC1CCCO1 (stereo not drawn)	-8%[46.1 µM]	-18%	30*	-4%	?	7.4*
CC(CCN1CCCCc2nc(C)c(C)cc21)=NOC[C@@H](O)[C@H]1O[C@@H]2OC(C)(C)O[C@H]2[C@@H]1O	18%[14.2 µM]	.	.	.	?	.
CCN1CCN(C(=S)NCCc2ccccc2)CC1	25%	.	43*	.	?	24*
CCOC(=O)c1sc(N/N=C/c2ccc(N(C)C)cc2)nc1C	.	.	9	.	.	6
O=C(O)c1cccc(-c2ccc(/C=c3/sc4nc5ccccc5n4c3=O)o2)c1	.	.	70*	.	.	44*
CCOc1ccc(N2CC(C(=O)NCc3ccc(F)cc3)CC2=O)cc1 (stereo not drawn)	14%	-8%	20	-7%	0%	1
O=C(Nc1ccc(-c2cn3c(n2)SCC3)cc1)c1ccc2c(c1)OCO2	?	-14%	53	-18%	-26%	29
C#CCN1C(=O)[C@]2(OCCC=C[C@H]2C)c2ccccc21	43%[14.2 µM]	.	.	.	?	.
COc1ccc(-c2nc3ccccc3o2)cc1NC(=O)c1ccc(-c2cccc(Cl)c2C)o1	.	-6%	.	3%	0%[46.1 µM]	.
CC(=O)NCCCNC(=S)NCCCN(Cc1ccc(Cl)cc1)c1ccc(Br)cn1	.	?	.	11µM*	.	.
COc1ccc(OC)c(CNC(=O)Nc2cn(CC(C)C)c(=O)c3ccccc23)c1	.	4%	.	5%	-6%[46.1 µM]	.
COc1ccc(/C=N/NC(=O)c2ccncc2)cc1CN1CCN(c2ccc(F)cc2)CC1	-5%	-4%	-6	-16%	-14%	2
CCOC(=O)NCc1ccc2[nH]c(C)cc2c1	.	?	24*	-11%	.	18*
Cc1ccc(C(=O)Nc2ccc(NC(=O)c3cccs3)cc2)cc1C	.	-6%	.	-7%	9%[46.1 µM]	.
C=CCN=c1scc(-c2ccco2)n1/N=C/c1ccc(O)c(O)c1O	6%[46.1 µM]	-22%	-10	-9%	-22%	2
COc1ccc(NC(=O)CNc2ccccc2N2CCCC2=O)cc1S(=O)(=O)N1CCOCC1	0%	i	.	1%	8%	.
SMILES	MARV entry inh	VACV mCherry inh	Shiga toxin inh	VACV Venus inh	Lassa entry inh	CHX counter
Cc1ccc(-n2cc(-c3ccccc3)c3c(=O)[nH]cnc32)cc1	-28%	?	-10	-24%	15µM*	-4
COCCNC(=O)C(=O)Nc1ccc(Br)cc1	-9%	-3%	71*	-5%	16%	47*
Cc1ccc(NC(=O)c2ccc(=O)n(CC(=O)Nc3cccc(C)c3)n2)cc1	.	-10%	.	-9%	-9%[46.1 µM]	.
CCCCn1c(N)c(N(CC(C)C)C(=O)c2cc(S(=O)(=O)N3CCOCC3)ccc2Cl)c(=O)[nH]c1=O	-22%	-12%	.	0%	3%	.
Cc1ccc(S(=O)(=O)N2CCN(C(=O)c3n[nH]c(=O)c4ccccc34)CC2)cc1	.	.	28	.	.	-5
COC(=O)c1ccccc1NC(=O)Cn1c(=O)n(CCCC(=O)NCc2ccccc2OC)c(=O)c2ccccc21	-20%[46.1 µM]	?	.	-13%	-8%[46.1 µM]	.
CCN(CC)C1=N/C(=C\c2ccc(OC)cc2)C(=O)N1c1ccccc1	?	?	0	14%	0.89µM*	-2
Fc1cccc(CSc2ccc(-c3ccco3)nn2)c1	23%	i	79*	-12%	5%	67*
Cc1sc2nc(CN3CCCCC3)nc(Cl)c2c1C	-34%	-9%	14	-14%	?	15*
